Experimental findings from PubChem BioAssay are described below.

“And” between values parts separate entries of the source, which are not always exact repeats. Equal entries are not always repeated. Results filed as inconclusive are left out. The source made the active and inactive calls. Unless noted, no stated cut-off is given here; in the data, active means inhibition above about 80%; inactive means the rest.

Test [1] in a line: LFS_MB_2R medulloblastoma cell growth inhibition, synergistic combos for chromothripsis tumors, cisplatin combos (AID 1671457).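 Further: cells exposed to compound for four days before readout.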 The note with it: LFS_MB_2R medulloblastoma cells, stronger effect = higher value.
Test [2] is described as follows: UWB1.289_BRCA1 ovarian cancer growth, cell-based, BGB or cisplatin combinations (AID 1671459). The settings on record: UWB1.289 BRCA1 ovarian carcinoma, drug combinations, stronger effect = higher value.
The nature of test [3]: human astrocyte viability loss, single and combined drugs, cytotoxicity control for chromothriptic childhood tumor combination screen, cell-based, BGB or cisplatin IC20 combos (AID 1671460).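 Further: cells exposed to compounds for 96 hours before viability readout; 0% = vehicle and 100% = killing control.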 The settings on record: Human astrocytes, drug combinations, stronger effect = higher value.
Test [4] is described as follows: modifiers of HSF1 nuclear foci, imaging, Selleck Cancer Library (AID 1347162; in the data active means plate-normalised HSF1 focus index below about 0.46). The note with it: human cells, at 10 µM; SSMD: measured here: HSF1 foci SSMD mean; cell count: measured here: cell number; plate-normalised HSF1 focus index: stronger effect = lower value.
Test [5] in a line: phospholipid biosynthesis inhibitors in animal cells, primary screen, cell-based, LOPAC library, screen 4 (AID 1347384; call rule not given here). The settings on record: phospholipid biosynthesis inhibition screen, at 10 µM.
Test [6] is described as follows: circadian clock period modulators, cell-based, LOPAC library, luminescence reporter (AID 2774; call rule not given here;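 further: values are relative to mean of DMSO wells on each plate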). The note with it: circadian reporter cells, at 7 µM, actives lie on both sides.
Test [7] concerns Hepatitis C virus NS3 helicase. Briefly: HCV NS3 helicase inhibitors, primary screen, biochemical, fluorescence polarization, LOPAC1280 library (AID 687035; in the data active means inhibition above about 37%). The settings on record: Purified HCV NS3 helicase, Cy5-dT15 ssDNA binding fluorescence polarization; stronger effect = higher value; concentration not given here. (In fluorescence polarisation assays a small probe gives low polarisation when free and higher when bound to something large.)

A short description of test [8]: Cy5 fluorescence quenching or enhancement artefacts, artefact control for HCV NS3 helicase inhibitor project, biochemical, LOPAC1280 (AID 687037; call rule not given here). The settings on record: Cy5-DNA-NS3h complex fluorescence interference counterscreen. A general note: The purpose of a counterscreen is to sort out artefacts and off-target activity.
The nature of test [9]: viability rescue of complex I mutant cybrids, primary screen, cell-based, galactose medium, ATP luminescence (AID 1645843;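 active means z-score of at least 1.8 in each of two replicates, scored against plate mean and spread of sample wells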;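 further: positive z means more ATP and so rescue of galactose-driven cybrid death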). The note with it: complex I mutant cybrid cells, 72 h, stronger effect = higher value.
Test [10] is described as follows: kinase inhibitors against Plasmodium liver-stage infection, cell-based, known kinase inhibitor set, luminescence, hepatoma host viability (AID 624392; call rule not given here;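 further: infected cells incubated roughly two days before readout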). The note with it: Plasmodium liver stage in hepatoma cells, luciferase luminescence, concentration not given here; liver cell % of control: measured here: host liver cell viability; parasite % of control: stronger effect = lower value.

Test [11] can be described thus: hESC survival regulators, cell-based (AID 493140; call rule not given here;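 further: cells exposed to compounds for four days before counting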). The settings on record: human embryonic stem cell survival screen; stronger effect = higher value.
The nature of test [12]: liver-stage malaria parasite growth inhibition, primary screen, cell-based, HepG2, luciferase luminescence, HepG2 viability (AID 624349; in the data active means parasite load remaining mostly below about 12%, no sharp cut-off; inactive means mostly above about 10%;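 further: 100% = mean of DMSO negative control wells on the same plate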). The settings on record: P. berghei liver stage in HepG2, luciferase luminescence, concentration not given here; parasite load remaining: stronger effect = lower value; viability: measured here: HepG2 viability without parasites.
Test [13] can be described thus: SU-DIPG-VI glioma cell viability, MIPE4.0 library, CellTiter-Glo luminescence, qHTS (AID 1347066; cut-off not given, nearly all actives have AC50 up to about 30 µM;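 further: cells exposed to compound for 48 hours before readout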). The note with it: CellTiter-Glo ATP luminescence.
The nature of test [14]: inhibitors of Cryptococcus chitosan production, flow cytometry, Cibacron Brilliant Red staining (AID 1347148; call rule not given here;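 further: compound exposure lasted three days at 37 degrees C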). The settings on record: Cryptococcus neoformans chitosan, stronger effect = lower value; at 10 µM unless noted. On the technique in general: A flow cytometer gives signals particle by particle.
The mark [15] stands for this setting: measured here: combination with cisplatin, at 0.5 µM.
Where [16] appears, read: measured here: combination with cisplatin, at 5 µM.
Setting [17] is: BGB combination, concentration series, at 5 µM.
The mark [18] stands for this setting: cisplatin combination, concentration series, at 5 µM.
Where [19] appears, read: measured here: combo with BGB IC20, at 0.5 µM.
Setting [20] is: measured here: combo with cisplatin IC20, at 0.5 µM.

Take `N=C1CCCN1Cc1[nH]c(=O)[nH]c(=O)c1Cl`: the inhibition was -11.5% (inactive) in [1] (at 0.5 µM); -21.1% in test [1] (setting [15]); -54.2% in test [1] (setting [16]); 3.78% in test [2] (setting [17]); 4.18% (inactive) in test [2] (at 0.5 µM); 25.3% in [2] (setting [18]). Also, the figures for the inhibition in test [3] (at 0.5 µM), in [3] (setting [19]) and in [3] (setting [20]) were 0.72% (inactive), 12.6% and -10.8%, respectively.

For the compound `Cc1nnc(C(C)C)n1C1CC2CCC(C1)N2CC[C@H](NC(=O)C1CCC(F)(F)CC1)c1ccccc1` (some centres not stated), in test [4], the SSMD came to 0.747, the cell count stood at 6250 and the plate-normalised HSF1 focus index was 1.04 (inactive). For the same compound, the compound was called inactive in test [5].

`c1ccc2c(-c3cnn4cc(-c5ccc(N6CCNCC6)cc5)cnc34)ccnc2c1`: in test [4], the SSMD was -18.9, the cell count is 2900 and the plate-normalised HSF1 focus index was 0.0271 (active).

Take `COc1ccc(C(=O)C2CCN(CC(=O)N(Cc3nc4c(c(=O)[nH]3)COCC4)CC3CC3)CC2)cc1`: the inhibition was -24% (inactive) in test [1] (at 0.5 µM); -29.2% in test [1] (setting [15]); -37.9% in test [1] (setting [16]); 1.7% in [2] (setting [17]); -0.47% (inactive) in test [2] (at 0.5 µM); 18.5% in test [2] (setting [18]). Further, the inhibition is 48.9% (inactive) in [3] (at 0.5 µM), 45.3% in test [3] (setting [19]) and 49.7% in test [3] (setting [20]).

Consider `CCCc1c(OCCCOc2ccc(OCC(=O)O)cc2)ccc(C(C)=O)c1O`, for which the period change in [6] was -0.235 h (inactive). For the same compound, in test [7], the inhibition was -1% (inactive). Moreover, in [8], the fluorescence ratio (interference) is 1 (inactive). The compound was classed as inactive in [5]. Besides, in [9], the z-score was 1.51 (inactive).

In the case of `CC(=O)Nc1ccc(C(=O)Nc2ccccc2N)cc1`, the inhibition in [1] (at 0.5 µM) is -12.7% (inactive); in test [1] (setting [15]), -6.43%; in test [1] (setting [16]), 50.6%; in test [2] (setting [17]), 68.5%; in test [2] (at 0.5 µM), -2% (inactive); in test [2] (setting [18]), 75.2%. The inhibition is 17% (inactive) in test [3] (at 0.5 µM), 9.55% in [3] (setting [19]) and 26.2% in test [3] (setting [20]).

Regarding `CC(=O)[C@]1(N)Cc2c(O)c3c(c(O)c2[C@@H](O[C@H]2C[C@H](O)[C@H](O)CO2)C1)C(=O)c1ccccc1C3=O`, the inhibition was -4.05% (inactive) in test [1] (at 0.5 µM); -9.33% in test [1] (setting [15]); 67% in [1] (setting [16]); 117% in test [2] (setting [17]); 13% (inactive) in [2] (at 0.5 µM); 128% in test [2] (setting [18]). Moreover, the inhibition was 25.7% (inactive) in test [3] (at 0.5 µM), 27.9% in [3] (setting [19]) and 27.1% in test [3] (setting [20]).

On to `CCN1CCN(Cc2ccc(NC(=O)c3ccc(C)c(NC(=O)c4cncc(-c5cccs5)c4)c3)cc2C(F)(F)F)CC1`, for which, in test [10], the liver cell % of control is 83.9% and the parasite % of control was 74.7% (inactive).

With `COc1ccc(S(=O)(=O)N(CCO)c2ccccc2CN(C)C/C=C/c2ccc(Cl)cc2)cc1`, the survival in [11] is 106 (inactive). Further, in [12], the parasite load remaining was 32.7% (inactive) and the viability was 64.7%.

Take `CN(NC(=O)CC(=O)NN(C)C(=S)c1ccccc1)C(=S)c1ccccc1`: in test [4], the SSMD was found to be 2.56, the cell count turned out to be 6990 and the plate-normalised HSF1 focus index is 1.13 (inactive).

In the case of `C=C1[C@H](CO)[C@@H](O)C[C@@H]1n1cnc2c(=O)[nH]c(N)nc21`, the inhibition in test [1] (at 0.5 µM) is -6.88% (inactive); in test [1] (setting [15]), -11.9%; in test [1] (setting [16]), -13.1%; in test [2] (setting [17]) it was -20.8%; in test [2] (at 0.5 µM), -14% (inactive); in test [2] (setting [18]), -7.68%. For the same compound, the values for the inhibition in [3] (at 0.5 µM), in [3] (setting [19]) and in test [3] (setting [20]) were -13.6% (inactive), -16.4% and -16.1%, respectively.

On to `O=C(NOCC(O)CO)c1ccc(F)c(F)c1Nc1ccc(I)cc1F` (configuration not stated), for which, in [10], the liver cell % of control was 81.2% and 75.1% and 63.7%; the parasite % of control is 153% (inactive) and 268% (inactive) and 132% (inactive).

On to `COc1cc(/C=C(\C#N)C(=O)Nc2nnc(C(F)(F)F)s2)ccc1OCc1ccc(C(F)(F)F)cc1C(F)(F)F`, for which the inhibition in [7] is -5% (inactive). For the same compound, the fluorescence ratio (interference) in test [8] is 1 (inactive). The call in test [5] was inactive. Further, in test [9], the z-score was 0.35 (inactive).

Take `C[C@@H](O)[C@@H]1NC(=O)[C@H](CCCCN)NC(=O)[C@@H](Cc2c[nH]c3ccccc23)NC(=O)[C@H](Cc2ccccc2)NC(=O)[C@@H](NC(=O)[C@H](N)Cc2ccccc2)CSSC[C@@H](C(=O)N[C@H](CO)[C@@H](C)O)NC1=O`: in [12], the parasite load remaining is 22.8% (inactive) and the viability was found to be 81.5%. Also, the z-score in [9] is 0.6 (inactive).

Take `O=[N+]([O-])c1ccc(-c2nc(-c3ccc(F)cc3)c(-c3ccncc3)[nH]2)cc1`: in [12], the parasite load remaining is 29.6% (inactive) and the viability came to 67.5%. Besides, the inhibition in test [7] is 1% (inactive). Further, the fluorescence ratio (interference) in [8] was 1 (inactive). Also, the result in test [5] was inactive. The z-score in [9] is -0.155 (inactive).

Take `CNC(=O)c1ccc2c(C(=Nc3cccc(CN(C)C)c3)c3ccccc3)c(O)[nH]c2c1`: the compound was called inactive in test [13].

Turning to `CN1CCN(c2ncc(-c3cc(Cl)cc(Cl)c3Cl)c(N)n2)CC1`, in [13], the call was inactive.

For `CC(C)(C(=O)NCC(F)(F)C(F)(F)F)C(=O)N[C@@H]1C(=O)Nc2ccccc2-c2ccccc21`, in [13], the result was inactive. In test [4], the SSMD was 3.83, the cell count was found to be 7550 and the plate-normalised HSF1 focus index is 1.24 (inactive).

As for `C[N+](C)(C)CC(=O)O`, the outcome in [5] was inactive.

Turning to `COc1ccc(CNC(=O)Nc2ncc([N+](=O)[O-])s2)cc1`, in [12], the parasite load remaining was 31.3% (inactive) and the viability worked out at 94.6%. In test [4], the SSMD amounted to 1.38, the cell count stood at 7050 and the plate-normalised HSF1 focus index is 1.08 (inactive).

Turning to `NS(=O)(=O)OC[C@@H]1C[C@@H](n2ccc3c(N[C@H]4CCc5ccccc54)ncnc32)C[C@@H]1O`, the call in [13] was inactive.

As to `O=S(=O)(c1cccc2c(I)cccc12)N1CCCNCC1`, the period change in test [6] is 0.03 h (inactive). Further, the survival in [11] was 70.8 (inactive). Moreover, in test [12], the parasite load remaining was 33.8% (inactive) and the viability came to 77.3%. Besides, the inhibition in test [7] is -1% (inactive). In test [8], the fluorescence ratio (interference) is 0.9 (inactive). The fold fluorescence in [14] is 13.8 [at 120.1 µM] (inactive). Besides, the compound was classed as inactive in test [5]. For the same compound, the z-score in [9] was -0.91 (inactive).

As for `CNC(=O)[C@H](Cc1c[nH]c2ccccc12)NC(=O)[C@@H](CC(=O)NO)CC(C)C`, the fold fluorescence in test [14] was 4.97 [at 128.7 µM] (inactive).

Take `NC(=O)c1nc(F)c[nH]c1=O`: the inhibition in test [1] (at 0.5 µM) is 1.33% (inactive); in [1] (setting [15]), 5.37%; in test [1] (setting [16]), 9.87%; in [2] (setting [17]), -6.18%; in test [2] (at 0.5 µM), 1.49% (inactive); in [2] (setting [18]), 2.48%. The inhibition is -3.48% (inactive) in test [3] (at 0.5 µM), -7.39% in test [3] (setting [19]) and -5.76% in [3] (setting [20]).

As for `O=C(CCCCCCNC(=O)c1cnc(N(c2ccccc2)c2ccccc2Cl)nc1)NO`, the inhibition in test [1] (at 0.5 µM) is -16.9% (inactive); in test [1] (setting [15]), -6.73%; in test [1] (setting [16]), 81%; in [2] (setting [17]), 70.5%; in test [2] (at 0.5 µM), 15.1% (inactive); in test [2] (setting [18]) it was 83%. Moreover, the inhibition is 10.7% (inactive) in test [3] (at 0.5 µM), 11.7% in [3] (setting [19]) and 14% in test [3] (setting [20]).

For `CCS(=O)(=O)N1CC(CC#N)(n2cc(-c3ncnc4[nH]ccc34)cn2)C1`, the compound was classed as inactive in test [13].

As a reminder, the inhibition is the relative decrease from the control value, in per cent. Broadly, the viability is a read-out of living cells in per cent, often relative to untreated cells.
